Drawing on publication PMC7862700, “An all-to-all approach to the identification of sequence-specific readers for epigenetic DNA modifications on cytosine”, this text covers binding signal for 2 sequences.

Common to all, as to experiment: DAPPL (digital affinity profiling via proximity ligation, sequencing); 10 mM Tris-HCl pH 7.5, 50 mM NaCl, 1 mM DTT, 4% glycerol, room temperature, 30 min; GST-TFs on glutathione beads, 16-mer random dsDNA library, 0.1% formaldehyde crosslink after washing; high values mean tight binding
The target in one assay is T1, FLI1 (Homo sapiens, UniProt Q01543 1-452).
T1 sequence: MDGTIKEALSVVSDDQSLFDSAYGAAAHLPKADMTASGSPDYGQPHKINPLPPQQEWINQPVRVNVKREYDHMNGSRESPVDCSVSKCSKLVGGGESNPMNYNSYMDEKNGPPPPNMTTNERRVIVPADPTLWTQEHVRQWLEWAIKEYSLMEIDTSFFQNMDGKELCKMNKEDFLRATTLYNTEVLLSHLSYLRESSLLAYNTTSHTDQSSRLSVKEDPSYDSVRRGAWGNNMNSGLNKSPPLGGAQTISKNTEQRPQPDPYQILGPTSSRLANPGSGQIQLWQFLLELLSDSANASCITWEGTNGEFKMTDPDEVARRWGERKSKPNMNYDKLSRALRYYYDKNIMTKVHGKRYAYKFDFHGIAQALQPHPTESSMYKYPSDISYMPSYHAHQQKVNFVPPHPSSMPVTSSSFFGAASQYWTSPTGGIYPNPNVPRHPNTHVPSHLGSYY
To be noted: protein: recombinant; tags: N-terminal GST; dsDNA, one strand shown. The essentials:
(§1)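 Beads coated with glutathione captured GST-fused human transcription factors that had been expressed in yeast, and the factors were then given DNA barcodes and pooled with a tag-only sample. The pools were incubated with 200 nmole of a random double-stranded 16-mer DNA library in Tris/NaCl/DTT/glycerol buffer for 30 min at room temperature, washed, crosslinked with 0.1% formaldehyde and proximity-ligated with BsaI/T4 ligase at 37 °C for 1 h. PCR amplification and Illumina NextSeq500 sequencing came last. Binding signal is each hexamer's read frequency for a factor divided by its frequency for the tag-only sample.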

For another assay, the target named is T2, ELK1 (Homo sapiens, UniProt P19419 1-428).
T2 sequence: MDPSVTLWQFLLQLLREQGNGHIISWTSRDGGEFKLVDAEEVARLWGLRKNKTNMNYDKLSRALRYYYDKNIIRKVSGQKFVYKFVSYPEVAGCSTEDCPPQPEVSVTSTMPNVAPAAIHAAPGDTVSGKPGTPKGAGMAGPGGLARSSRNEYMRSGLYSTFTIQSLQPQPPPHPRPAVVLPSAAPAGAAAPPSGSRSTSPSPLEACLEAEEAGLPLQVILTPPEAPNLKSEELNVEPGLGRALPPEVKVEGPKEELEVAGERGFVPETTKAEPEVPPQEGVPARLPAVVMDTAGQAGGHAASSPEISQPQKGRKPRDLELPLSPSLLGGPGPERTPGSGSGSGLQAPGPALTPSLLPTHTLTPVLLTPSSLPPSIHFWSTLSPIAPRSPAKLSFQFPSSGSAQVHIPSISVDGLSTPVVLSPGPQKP
To be noted: protein: recombinant; tags: N-terminal GST; dsDNA, one strand shown. The essentials:
as §1

The target of the next assay is T3, ERG (Homo sapiens, UniProt P11308 1-479).
T3 sequence: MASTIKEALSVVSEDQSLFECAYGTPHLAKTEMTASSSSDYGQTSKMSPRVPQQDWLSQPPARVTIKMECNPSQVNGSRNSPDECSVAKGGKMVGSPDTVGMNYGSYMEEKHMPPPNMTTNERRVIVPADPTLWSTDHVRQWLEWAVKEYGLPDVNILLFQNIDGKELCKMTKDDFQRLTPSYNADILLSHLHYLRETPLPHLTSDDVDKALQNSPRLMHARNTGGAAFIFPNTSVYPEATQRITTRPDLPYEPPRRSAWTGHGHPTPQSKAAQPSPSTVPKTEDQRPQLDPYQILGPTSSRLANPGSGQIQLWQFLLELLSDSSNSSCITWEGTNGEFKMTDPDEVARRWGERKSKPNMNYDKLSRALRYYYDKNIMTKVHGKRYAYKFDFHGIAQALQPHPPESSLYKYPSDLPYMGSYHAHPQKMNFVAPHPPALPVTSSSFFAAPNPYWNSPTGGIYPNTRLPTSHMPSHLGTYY
The settings on record: protein: recombinant; tags: N-terminal GST; dsDNA, one strand shown. The essentials:
as §1

The target of another assay is ELF1 (Homo sapiens, UniProt P32519 1-619). The settings on record: protein: recombinant; tags: N-terminal GST; dsDNA, one strand shown. The essentials: as §1
A further assay addresses T4, EHF (Homo sapiens, UniProt Q9NZC4 1-300).
T4 sequence: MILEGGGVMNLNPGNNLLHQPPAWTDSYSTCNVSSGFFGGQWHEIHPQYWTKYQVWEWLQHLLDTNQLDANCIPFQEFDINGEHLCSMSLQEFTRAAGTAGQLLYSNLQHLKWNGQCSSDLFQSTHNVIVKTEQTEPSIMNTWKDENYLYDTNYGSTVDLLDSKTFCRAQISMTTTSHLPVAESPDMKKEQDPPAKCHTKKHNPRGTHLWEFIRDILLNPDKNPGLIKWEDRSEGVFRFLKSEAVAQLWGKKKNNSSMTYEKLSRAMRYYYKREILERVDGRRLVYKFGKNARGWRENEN
The settings on record: protein: recombinant; tags: N-terminal GST; dsDNA, one strand shown. The essentials:
as §1

The next assay addresses SPI1 (Homo sapiens, UniProt P17947 1-270). To be noted: protein: recombinant; tags: N-terminal GST; dsDNA, one strand shown. The essentials:
as §1

The next assay addresses SPIB (Homo sapiens, UniProt Q01892 1-262). To be noted: protein: recombinant; tags: N-terminal GST; dsDNA, one strand shown. The essentials: as §1
A further assay concerns the target T5, ELK3 (Homo sapiens, UniProt P41970 1-407).
T5 sequence: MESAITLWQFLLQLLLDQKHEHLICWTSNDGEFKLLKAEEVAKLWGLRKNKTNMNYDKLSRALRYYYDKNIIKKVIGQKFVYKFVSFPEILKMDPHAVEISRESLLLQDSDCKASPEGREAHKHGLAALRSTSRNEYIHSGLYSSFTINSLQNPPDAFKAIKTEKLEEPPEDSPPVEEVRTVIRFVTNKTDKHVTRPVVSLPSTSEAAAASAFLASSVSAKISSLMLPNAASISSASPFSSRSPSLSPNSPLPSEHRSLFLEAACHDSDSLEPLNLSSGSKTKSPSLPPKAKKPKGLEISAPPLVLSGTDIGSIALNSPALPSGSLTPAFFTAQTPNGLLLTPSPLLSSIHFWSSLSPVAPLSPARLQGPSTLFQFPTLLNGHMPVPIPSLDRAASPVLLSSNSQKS
To be noted: protein: recombinant; tags: N-terminal GST; dsDNA, one strand shown. The essentials:
as §1

Another assay deals with T6, FEV (Homo sapiens, UniProt Q99581 1-238).
T6 sequence: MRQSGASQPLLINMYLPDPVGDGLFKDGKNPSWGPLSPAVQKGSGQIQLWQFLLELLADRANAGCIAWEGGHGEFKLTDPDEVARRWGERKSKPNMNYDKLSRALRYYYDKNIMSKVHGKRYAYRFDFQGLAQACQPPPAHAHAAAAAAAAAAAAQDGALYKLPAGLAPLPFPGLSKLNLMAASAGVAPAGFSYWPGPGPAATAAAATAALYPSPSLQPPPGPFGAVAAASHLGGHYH
To be noted: protein: recombinant; tags: N-terminal GST; dsDNA, one strand shown. The essentials:
as §1

Another assay addresses ETV5 (Homo sapiens, UniProt P41161 1-510). The settings on record: protein: recombinant; tags: N-terminal GST; dsDNA, one strand shown. The essentials:
as §1

For another assay, the target named is HSF1 (Homo sapiens, UniProt Q00613 1-529). To be noted: protein: recombinant; tags: N-terminal GST; chain copies: 3; dsDNA, one strand shown. The essentials: as §1
The next assay deals with T7, SPIC (Homo sapiens, UniProt Q8N5J4 1-248).
T7 sequence: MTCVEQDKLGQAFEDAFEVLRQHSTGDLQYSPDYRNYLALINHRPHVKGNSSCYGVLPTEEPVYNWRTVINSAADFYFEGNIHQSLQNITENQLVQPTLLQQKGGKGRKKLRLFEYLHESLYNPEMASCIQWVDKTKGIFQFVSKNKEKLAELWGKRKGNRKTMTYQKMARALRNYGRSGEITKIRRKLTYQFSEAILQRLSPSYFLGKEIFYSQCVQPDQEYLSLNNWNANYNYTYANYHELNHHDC
The settings on record: protein: recombinant; tags: N-terminal GST; dsDNA, one strand shown. The essentials:
as §1

The target in another assay is ELF4 (Homo sapiens, UniProt Q99607 1-663). The settings on record: protein: recombinant; tags: N-terminal GST; dsDNA, one strand shown. The essentials: as §1
For another assay, the target named is T8, ETV2 (Homo sapiens, UniProt O00321 1-342).
T8 sequence: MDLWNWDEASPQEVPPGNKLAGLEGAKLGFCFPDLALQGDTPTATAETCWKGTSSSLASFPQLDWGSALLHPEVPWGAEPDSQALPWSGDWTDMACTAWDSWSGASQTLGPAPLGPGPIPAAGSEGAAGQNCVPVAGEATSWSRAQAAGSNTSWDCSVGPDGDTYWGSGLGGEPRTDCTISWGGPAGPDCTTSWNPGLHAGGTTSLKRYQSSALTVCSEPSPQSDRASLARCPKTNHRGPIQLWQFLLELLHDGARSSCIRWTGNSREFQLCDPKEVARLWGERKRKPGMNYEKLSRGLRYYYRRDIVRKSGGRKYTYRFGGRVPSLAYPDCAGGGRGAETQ
To be noted: protein: recombinant; tags: N-terminal GST; dsDNA, one strand shown. The essentials: as §1

For another assay, the target named is T9, ELF3 (Homo sapiens, UniProt P78545 1-371).
T9 sequence: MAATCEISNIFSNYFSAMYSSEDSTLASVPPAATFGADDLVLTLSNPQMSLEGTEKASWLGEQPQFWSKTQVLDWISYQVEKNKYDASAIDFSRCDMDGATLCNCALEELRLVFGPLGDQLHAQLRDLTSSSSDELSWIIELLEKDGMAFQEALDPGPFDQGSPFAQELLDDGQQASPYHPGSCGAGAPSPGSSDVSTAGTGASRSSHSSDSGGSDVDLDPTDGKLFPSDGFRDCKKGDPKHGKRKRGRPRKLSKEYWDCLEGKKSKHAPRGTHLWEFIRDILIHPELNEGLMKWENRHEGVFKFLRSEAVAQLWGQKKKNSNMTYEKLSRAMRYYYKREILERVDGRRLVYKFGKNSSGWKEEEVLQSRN
The settings on record: protein: recombinant; tags: N-terminal GST; dsDNA, one strand shown. The essentials: as §1

The target in the next assay is ETV1 (Homo sapiens, UniProt P50549 1-477). To be noted: protein: recombinant; tags: N-terminal GST; dsDNA, one strand shown. The essentials:
as §1

The target in another assay is T10, GABPA (Homo sapiens, UniProt Q06546 1-454).
T10 sequence: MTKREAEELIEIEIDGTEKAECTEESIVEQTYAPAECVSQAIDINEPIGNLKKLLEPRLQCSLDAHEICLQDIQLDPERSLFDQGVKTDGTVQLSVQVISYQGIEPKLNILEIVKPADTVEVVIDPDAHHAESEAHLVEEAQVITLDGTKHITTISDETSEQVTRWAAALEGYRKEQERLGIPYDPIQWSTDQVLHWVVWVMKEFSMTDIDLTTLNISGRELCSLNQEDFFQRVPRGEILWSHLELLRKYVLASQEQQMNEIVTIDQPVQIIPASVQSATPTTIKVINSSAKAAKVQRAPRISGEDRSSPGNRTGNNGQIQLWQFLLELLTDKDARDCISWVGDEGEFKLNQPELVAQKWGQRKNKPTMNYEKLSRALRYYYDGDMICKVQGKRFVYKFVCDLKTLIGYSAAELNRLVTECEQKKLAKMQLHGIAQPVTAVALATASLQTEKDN
To be noted: protein: recombinant; tags: N-terminal GST; dsDNA, one strand shown. The essentials:
as §1

In the next assay the target is CRX (Homo sapiens, UniProt O43186 1-299). To be noted: protein: recombinant; tags: N-terminal GST; dsDNA, one strand shown. The essentials:
as §1

Chain of SPIB (Q01892 whole entry): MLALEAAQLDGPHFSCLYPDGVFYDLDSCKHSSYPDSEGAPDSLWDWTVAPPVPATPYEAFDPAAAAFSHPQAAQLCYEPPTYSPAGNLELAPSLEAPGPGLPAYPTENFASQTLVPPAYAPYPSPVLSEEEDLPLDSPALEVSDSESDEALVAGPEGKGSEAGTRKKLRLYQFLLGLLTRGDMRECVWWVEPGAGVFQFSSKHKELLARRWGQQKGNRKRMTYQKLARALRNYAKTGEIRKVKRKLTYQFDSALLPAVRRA
Chain of HSF1 (Q00613 whole entry): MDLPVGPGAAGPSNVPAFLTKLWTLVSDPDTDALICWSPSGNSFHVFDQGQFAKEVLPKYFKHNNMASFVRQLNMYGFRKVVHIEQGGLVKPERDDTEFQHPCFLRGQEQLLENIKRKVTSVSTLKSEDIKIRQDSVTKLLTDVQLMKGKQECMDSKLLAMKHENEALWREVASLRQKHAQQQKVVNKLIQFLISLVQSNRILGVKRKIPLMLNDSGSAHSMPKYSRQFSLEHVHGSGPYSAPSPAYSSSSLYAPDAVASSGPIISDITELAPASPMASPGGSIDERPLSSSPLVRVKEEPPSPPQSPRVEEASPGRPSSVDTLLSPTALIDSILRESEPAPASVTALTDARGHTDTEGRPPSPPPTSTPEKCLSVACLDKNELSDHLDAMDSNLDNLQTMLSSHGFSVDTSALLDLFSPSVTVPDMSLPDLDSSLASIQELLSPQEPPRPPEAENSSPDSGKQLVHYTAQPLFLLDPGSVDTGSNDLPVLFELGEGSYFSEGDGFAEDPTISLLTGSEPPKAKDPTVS
Chain of ELF4 (Q99607 whole entry): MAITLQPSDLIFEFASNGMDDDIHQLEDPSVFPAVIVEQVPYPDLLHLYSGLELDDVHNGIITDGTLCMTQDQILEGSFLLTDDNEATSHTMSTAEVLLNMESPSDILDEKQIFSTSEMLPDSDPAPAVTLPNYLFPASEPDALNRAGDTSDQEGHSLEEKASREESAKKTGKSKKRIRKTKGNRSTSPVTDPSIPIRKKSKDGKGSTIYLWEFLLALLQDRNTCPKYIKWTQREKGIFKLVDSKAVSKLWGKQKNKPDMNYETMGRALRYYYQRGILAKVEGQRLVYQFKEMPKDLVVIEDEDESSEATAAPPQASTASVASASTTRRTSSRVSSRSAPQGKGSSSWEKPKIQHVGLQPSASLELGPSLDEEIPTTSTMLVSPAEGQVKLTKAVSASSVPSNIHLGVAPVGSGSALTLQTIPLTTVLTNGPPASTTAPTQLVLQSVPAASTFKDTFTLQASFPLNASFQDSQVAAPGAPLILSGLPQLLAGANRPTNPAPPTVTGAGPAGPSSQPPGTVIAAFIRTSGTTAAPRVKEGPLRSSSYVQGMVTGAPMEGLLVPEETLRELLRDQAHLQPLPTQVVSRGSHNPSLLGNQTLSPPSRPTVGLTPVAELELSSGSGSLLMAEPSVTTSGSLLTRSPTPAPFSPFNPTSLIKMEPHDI
Chain of ETV1 (P50549 whole entry): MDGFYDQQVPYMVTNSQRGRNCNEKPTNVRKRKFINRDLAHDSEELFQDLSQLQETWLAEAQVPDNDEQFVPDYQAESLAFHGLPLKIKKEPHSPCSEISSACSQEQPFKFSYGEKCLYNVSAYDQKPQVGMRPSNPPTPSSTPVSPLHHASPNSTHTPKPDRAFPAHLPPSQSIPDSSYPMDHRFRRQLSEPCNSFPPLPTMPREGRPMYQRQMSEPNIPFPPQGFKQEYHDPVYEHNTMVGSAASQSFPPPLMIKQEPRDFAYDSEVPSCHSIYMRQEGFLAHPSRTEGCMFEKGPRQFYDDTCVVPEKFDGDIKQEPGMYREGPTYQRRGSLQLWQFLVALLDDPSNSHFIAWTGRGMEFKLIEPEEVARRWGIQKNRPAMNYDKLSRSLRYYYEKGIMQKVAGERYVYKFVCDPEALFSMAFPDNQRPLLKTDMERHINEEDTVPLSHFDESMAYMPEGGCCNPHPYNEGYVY
Chain of ELF1 (P32519 whole entry): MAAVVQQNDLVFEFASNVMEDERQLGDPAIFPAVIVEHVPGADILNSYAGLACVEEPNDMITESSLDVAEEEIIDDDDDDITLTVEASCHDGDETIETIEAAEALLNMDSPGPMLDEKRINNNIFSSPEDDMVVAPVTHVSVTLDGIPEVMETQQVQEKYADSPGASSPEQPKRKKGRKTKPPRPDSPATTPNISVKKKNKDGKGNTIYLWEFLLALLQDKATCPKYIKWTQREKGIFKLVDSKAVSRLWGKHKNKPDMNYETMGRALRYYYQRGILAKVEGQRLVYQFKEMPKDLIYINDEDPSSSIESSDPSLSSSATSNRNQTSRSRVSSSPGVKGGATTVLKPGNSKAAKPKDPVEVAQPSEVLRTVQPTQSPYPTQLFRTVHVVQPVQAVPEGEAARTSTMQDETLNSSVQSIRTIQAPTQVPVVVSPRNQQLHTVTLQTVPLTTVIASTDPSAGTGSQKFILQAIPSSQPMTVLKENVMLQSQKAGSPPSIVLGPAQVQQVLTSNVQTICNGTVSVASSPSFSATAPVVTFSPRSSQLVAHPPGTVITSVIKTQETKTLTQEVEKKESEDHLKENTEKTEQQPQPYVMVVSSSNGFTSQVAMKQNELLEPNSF
Chain of ETV5 (P41161 whole entry): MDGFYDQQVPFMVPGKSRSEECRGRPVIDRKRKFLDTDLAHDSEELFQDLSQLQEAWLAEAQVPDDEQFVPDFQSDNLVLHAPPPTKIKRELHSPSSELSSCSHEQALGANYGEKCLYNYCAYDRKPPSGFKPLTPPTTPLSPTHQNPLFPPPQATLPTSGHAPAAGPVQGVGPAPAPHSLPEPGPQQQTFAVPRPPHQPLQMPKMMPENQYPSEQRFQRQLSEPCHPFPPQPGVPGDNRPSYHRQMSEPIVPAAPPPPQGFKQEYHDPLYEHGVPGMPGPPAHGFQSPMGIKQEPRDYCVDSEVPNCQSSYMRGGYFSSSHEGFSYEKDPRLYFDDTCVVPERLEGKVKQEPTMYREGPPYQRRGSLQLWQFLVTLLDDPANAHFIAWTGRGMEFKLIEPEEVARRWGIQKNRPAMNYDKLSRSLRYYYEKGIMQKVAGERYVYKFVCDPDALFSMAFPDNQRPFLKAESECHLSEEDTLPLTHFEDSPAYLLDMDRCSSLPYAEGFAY
Chain of CRX (O43186 whole entry): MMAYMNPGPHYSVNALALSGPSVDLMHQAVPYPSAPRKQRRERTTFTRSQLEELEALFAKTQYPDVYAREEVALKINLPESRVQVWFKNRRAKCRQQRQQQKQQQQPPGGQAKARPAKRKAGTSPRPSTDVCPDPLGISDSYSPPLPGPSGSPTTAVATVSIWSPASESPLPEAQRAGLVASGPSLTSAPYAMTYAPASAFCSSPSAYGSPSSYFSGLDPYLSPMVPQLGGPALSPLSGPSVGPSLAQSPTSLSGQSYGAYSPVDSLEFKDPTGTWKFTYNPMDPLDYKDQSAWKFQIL

Turning to GGAACA, the binding signal in the assay with FLI1 was 1.06 fold enrichment (6-mer frequency, TF over GST control); with ELK1, 1.09 fold enrichment (6-mer frequency, TF over GST control); with ERG, 1.16 fold enrichment (6-mer frequency, TF over GST control); with ELF1, 1.02 fold enrichment (6-mer frequency, TF over GST control); in the assay with EHF, 1.12 fold enrichment (6-mer frequency, TF over GST control); in the assay with SPI1 it was 1.15 fold enrichment (6-mer frequency, TF over GST control). Moreover, the binding signal was 1.18 fold enrichment (6-mer frequency, TF over GST control) with SPIB; 1.12 fold enrichment (6-mer frequency, TF over GST control) with ELK3; 1.01 fold enrichment (6-mer frequency, TF over GST control) in the assay with FEV; 1.16 fold enrichment (6-mer frequency, TF over GST control) with ETV5; 1.32 fold enrichment (6-mer frequency, TF over GST control) with HSF1; 1.1 fold enrichment (6-mer frequency, TF over GST control) with SPIC. The binding signal with ELF4 is 1 fold enrichment (6-mer frequency, TF over GST control); in the assay with ETV2 it was 1.11 fold enrichment (6-mer frequency, TF over GST control); in the assay with ELF3 it was 1.09 fold enrichment (6-mer frequency, TF over GST control); with ETV1, 1.08 fold enrichment (6-mer frequency, TF over GST control).
With CAAATT, the binding signal was 1.15 fold enrichment (6-mer frequency, TF over GST control) in the assay with FLI1; 1.12 fold enrichment (6-mer frequency, TF over GST control) with ELK1; 1.2 fold enrichment (6-mer frequency, TF over GST control) with GABPA; 1.16 fold enrichment (6-mer frequency, TF over GST control) with ERG; 1.14 fold enrichment (6-mer frequency, TF over GST control) in the assay with ELF1; 1.11 fold enrichment (6-mer frequency, TF over GST control) in the assay with EHF. Moreover, the binding signal with SPI1 was 1.15 fold enrichment (6-mer frequency, TF over GST control); in the assay with SPIB, 1.08 fold enrichment (6-mer frequency, TF over GST control); in the assay with ELK3 it was 1.14 fold enrichment (6-mer frequency, TF over GST control); with FEV, 1.14 fold enrichment (6-mer frequency, TF over GST control); in the assay with ETV5, 1.2 fold enrichment (6-mer frequency, TF over GST control); with HSF1 it was 1.17 fold enrichment (6-mer frequency, TF over GST control). Moreover, the binding signal with SPIC was 1.16 fold enrichment (6-mer frequency, TF over GST control); with ELF4 it was 1.07 fold enrichment (6-mer frequency, TF over GST control); with ETV2, 1.09 fold enrichment (6-mer frequency, TF over GST control); with ELF3 it was 1.17 fold enrichment (6-mer frequency, TF over GST control); in the assay with CRX, 1.12 fold enrichment (6-mer frequency, TF over GST control); with ETV1 it was 1.18 fold enrichment (6-mer frequency, TF over GST control).
